Bioassay records (PubChem)
FEN1 inh = human FEN1 inhibition; Recombinant FEN1 flap cleavage, fluorescence, 15 min; 0.35% of 390,000 active; Potency, µM (highest dose often 114 µM), for the others: at the highest dose activity change, negative = inhibition, usual class: inhibitors; note: potency is the fitted concentration of half-maximal effect; nearly all actives have a fitted effect of over 65% in size
Target sequence (P39748 whole entry, looked up): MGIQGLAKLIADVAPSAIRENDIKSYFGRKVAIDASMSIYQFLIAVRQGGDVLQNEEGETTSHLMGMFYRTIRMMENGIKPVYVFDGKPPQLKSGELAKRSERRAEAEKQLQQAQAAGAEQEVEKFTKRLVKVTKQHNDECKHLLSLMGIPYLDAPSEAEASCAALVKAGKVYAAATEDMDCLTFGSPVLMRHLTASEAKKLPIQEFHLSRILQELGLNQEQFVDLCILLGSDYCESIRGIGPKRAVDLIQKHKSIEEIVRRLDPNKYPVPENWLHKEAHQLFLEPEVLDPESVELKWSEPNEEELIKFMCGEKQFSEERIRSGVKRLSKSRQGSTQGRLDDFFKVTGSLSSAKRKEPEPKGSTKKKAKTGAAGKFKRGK
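FEN1 at 10 nM, compound pretreatment for 15 min (room temperature), 50 nM final substrate to initiate; endpoint reads at 0 and 15 min; DMSO-only plates used as vehicle background.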
APEX1 inh = blocks human APE1 abasic DNA cleavage | recombinant APE1, TAMRA/BHQ-2 abasic DNA cleavage fluorescence | AID 2517 | Potency, µM (top dose mostly 65.8 µM), inactives show at the top dose activity change, negative = inhibition, hits mostly inhibitors | 0.35% of 350,000 active | P27695;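 note: potency is the fitted concentration of half-maximal effect; plate controls were vehicle for no effect and reference inhibitor for full effect; nearly all actives have a fitted effect of over 55% in size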
Target sequence (P27695 whole entry, looked up): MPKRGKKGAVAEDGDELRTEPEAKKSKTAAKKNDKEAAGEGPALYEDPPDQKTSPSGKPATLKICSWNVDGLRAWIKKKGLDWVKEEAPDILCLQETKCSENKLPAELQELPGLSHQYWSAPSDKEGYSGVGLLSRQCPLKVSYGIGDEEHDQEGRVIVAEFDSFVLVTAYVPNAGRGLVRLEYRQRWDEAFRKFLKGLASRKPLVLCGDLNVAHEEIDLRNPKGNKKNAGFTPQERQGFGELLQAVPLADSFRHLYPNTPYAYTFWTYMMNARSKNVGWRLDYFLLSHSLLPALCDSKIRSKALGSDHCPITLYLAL
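Activity was derived from the fluorescence gain between first and third kinetic reads (60 s intervals, ex 525/em 598 nm) after 50 nM THF-abasic TAMRA/BHQ-2 duplex was added to 0.75 nM APE1 preincubated 15 min with compound.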
RECQ1 helicase = inhibitors of human RECQ1 DNA helicase. P46063. Potency, µM (doses to about 57.3 µM), without a hit: top-dose activity, negative = inhibition, usual class: inhibitors. 0.54% of 240,000 active. RECQ1 DNA unwinding, red fluorescence kinetic read;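 note: potency is the fitted concentration of half-maximal effect; plate controls were vehicle for no effect and no enzyme for full effect; nearly all actives have a fitted effect of over 30% in size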
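50 nM RECQ1T1 preincubated 15 min with compound in Tris pH 8.0 buffer with MgCl2, DTT, Tween-20 and 2.5 ug/ml poly(dI-dC); started with 200 nM TAMRA/BHQ-2 forked duplex and 2 mM ATP. Unwinding read as fluorescence (525/598 nm), two reads 2 h apart.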
WRN inhibitor = inhibitors of human WRN helicase; Q14191; WRN helicase unwinding, fluorescent forked duplex, kinetic; Potency, µM (titrated, usually from 114 µM), for inactives: top-dose activity change, negative = inhibition, hits mostly inhibitors; 0.46% of 360,000 active; note: potency is the fitted concentration of half-maximal effect; nearly all actives have a fitted effect of over 55% in size
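Primary qHTS, 1536-well format. 20 nM WRN + compound, 15 min RT; start with 100 nM forked fluorophore/quencher duplex, 2 mM ATP (final); kinetic read ex 525/em 598 nm.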
PI5P4K alpha inh = blocks human PI5P4K alpha kinase activity; PI5P4Kalpha enzyme, ADP-Glo luminescence, 60 min; stronger effect = lower value; AID 652105; P48426; 1.2% of 330,000 active; max response, %; active = max response of -50% or lower; inconclusive = between -30% and -50%; inactive = -30% or higher; note: value at the top dose of about 77 µM
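ADP-Glo luminescence end-point read after a 60 min room-temperature kinase reaction of PI5P4Kalpha plus substrate, initiated with ATP at 5 microM final. Buffer: 0.038 M HEPES pH 7.4, EGTA, 0.1% CHAPS, 5% DMSO.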
BLM inh = blocks DNA unwinding by human BLM helicase; P54132; recombinant BLM DNA unwinding, fluorescence dequenching; Potency, µM (top dose mostly 56.1 µM), without a hit: top-dose activity change, negative = inhibition, most hits filed as inhibitors; 0.2% of 350,000 active;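 note: potency is the fitted concentration of half-maximal effect; plate controls were vehicle for no effect and no enzyme for full effect; nearly all actives have a fitted effect of over 35% in size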
ADP-Glo counter = interferes with ADP-Glo detection without enzyme present. Potency, µM (highest dose often 76.9 µM), for inactives: at the highest dose activity change, negative = inhibition, usual class: inhibitors. 1,100 tested, under 10 active. ADP-Glo detection counter-screen, luciferase luminescence, no enzyme. shares compounds with PI5P4K alpha inh
Numbers without * were called inactive; i = inactive; ? = inconclusive; . = not tested or not shown; [ ] = remark or other dose. In the library only some 1.5% were active in any assay of this set; here they are far more common. Unless noted, calls come from the whole dose curve; as a rule, active = well fitted curve in the direction sought with a large enough effect; inconclusive = small, poorly fitted or top-dose-only effect, or another doubt; inactive = no such curve, though single readings can be large; an effect the other way counts as inactive or inconclusive. Unless noted, % is set by controls: 0 for no effect and ±100 for the full control effect.

SMILES | FEN1 inh | APEX1 inh | RECQ1 helicase | WRN inhibitor | PI5P4K alpha inh | BLM inh | ADP-Glo counter
Cc1c(Cl)cccc1NC(=O)c1ccc2nc(C(C)C)oc2c1 | -3% | . | . | . | . | -1% | .
Cc1ccc(Cn2c(=O)n(Cc3ccccc3Cl)c(=O)c3ccccc32)cc1 | -17% | . | . | . | . | -3% | .
O=C(Nc1nc(-c2ccccc2)cs1)c1cccnc1 | 7% | 2% | -2% | -8% | . | -3% | .
O=C1NN(c2ccccc2)C(=O)/C1=C\c1ccccc1 | -19% | 39% | . | -8% | -1 | -3% | .
COc1ccc(OC)c(C2CC(=O)N3CN(c4cccc(Cl)c4C)CSC3=C2C#N)c1 (configuration not stated) | -21% | 1% | -5% | 0% | -64* | -6% | -6%
CCn1cc(C(=O)N2CCN(c3cccc(C)c3C)CC2)c(=O)c2ccc(C)nc21 | -13% | 7% | -4% | ? | -73* | -3% | -7%
COC(=O)c1c(-c2ccc(Cl)cc2)noc1N1CCN(c2ccccc2OC)CC1 | -6% | . | . | . | . | -9% | .
O=C(NCc1ccco1)C1Cc2c(-c3cccc(F)c3)ccnc2O1 (configuration not stated) | . | . | . | -3% | -65* | . | -4%
CCc1ccc(-n2nc(C)c3c(C(=O)Nc4cccc(C(F)(F)F)c4)cc(C)nc32)cc1 | -3% | . | . | . | . | -11% | .
CC(Cc1n[nH]c(=S)o1)c1ccccc1 (configuration not stated) | -18% | 0% | -3% | 3% | -22 | 1% | .
COc1cc(C(=O)NC2CCN(C)CC2)ccc1Nc1ncc2c(n1)N(Cc1ccccc1)CCC(=O)N2C | ? | . | . | -15% | -3 | . | .
O=C(O)C1CSC(c2coc3ccccc3c2=O)N1 (configuration not stated) | 9% | -10% | -1% | ? | -67* | 2% | 2%
CN1CCN(C(c2ccccc2)c2ccc(Cl)cc2)CC1 (configuration not stated) | 12% | 4% | . | -1% | -52* | . | 1%
O=C(O)c1ccc(Nc2nc3ccccc3nc2NS(=O)(=O)c2cccs2)cc1 | ? | 16% | . | 0% | ? | 3% | -8%
COc1ccc([C@]23Cc4ccccc4C(O2)C2=C(O3)C(=O)c3ccccc3C2=O)cc1 | . | 14%[12.4 µM] | . | . | . | -8%[12.4 µM] | .
Cc1c(C(=O)O)sc2ncnc(N3CCCCC3C)c12 (configuration not stated) | -4% | 0% | -1% | 3% | . | -1% | 0%
Cc1cc(=O)n2nc(N(C)CC(=O)NCc3ccccc3C)sc2n1 | 2% | . | . | . | . | 1% | .
CCOc1ccc(Nc2ncnc3c2nc2n3CCCC2)cc1 | 12% | . | . | . | . | -1% | .
CCS(=O)(=O)N1Cc2ccccc2CC1C(=O)Nc1nnc(SCc2ccc(C#N)cc2)s1 (configuration not stated) | -9% | 4% | 0% | ? | -57* | -29% | 5%
COc1cc(OC)cc(C(=O)N(Cc2cc3cc(C)ccc3[nH]c2=O)C(C)C)c1 | -13% | -4% | -10% | 3% | 1 | 2% | .
O=C1CSC(=S)N1N=Cc1c[nH]c2ccc(Br)cc12 | . | . | . | -12% | -7 | . | .
Cc1ccc(S(=O)(=O)N2CCN(C(=O)c3cccc(-n4cccc4)c3)CC2)cc1 | -3% | -75% | . | ? | -52* | . | -10%
O=C(O)CN1C(=O)/C(=C\c2cc(Br)ccc2OCc2ccccc2F)SC1=S | ? | 52% | . | 2%[11.6 µM] | -9 | -11% | .
NC(=O)c1cc([N+](=O)[O-])ccc1NCc1cccc([N+](=O)[O-])c1 | 18% | -8% | . | -32% | -18 | . | .
C=CCC(=O)OCCCCCCOc1ccc(C(=O)O)cc1 | 0% | 9% | 0% | -2% | -4 | 1% | .
SMILES | FEN1 inh | APEX1 inh | RECQ1 helicase | WRN inhibitor | PI5P4K alpha inh | BLM inh | ADP-Glo counter
O=C(Nc1cccnc1)c1cnc2ccccc2n1 | 4% | -1% | i | 1% | -8 | -12% | .
O=C(NC1CC1)C1CCN(S(=O)(=O)c2cc([N+](=O)[O-])ccc2Cl)CC1 | ? | ? | . | ? | -56* | . | -6%
CCN(CC)c1ccc(NS(=O)(=O)c2cc(-c3onc(C)c3C)ccc2OC)c(C)c1 | -1% | . | . | . | . | -3% | .
O=C(CCCc1ccccc1)NC1CC(=O)N(c2ccc(F)cc2)C1 (configuration not stated) | -3% | . | . | . | . | 2% | .
COC(=O)c1c(Oc2ccc(C(C)=O)cc2)nnc(-c2ccccc2)c1-c1ccccc1 | -19% | . | . | . | . | -6% | .
O=C(NCc1ccccc1Cl)C(=O)NCC(c1ccc2c(c1)OCO2)N1CCOCC1 (configuration not stated) | 0% | . | . | . | . | -2% | .
CCCCNC(=O)C1(C)CCC(=O)N1c1cc(C(C)(C)C)nn1C (configuration not stated) | . | . | . | 4% | 4 | . | 2%
CCOc1ccc(S(=O)(=O)N2CCN(c3ccc(C)cc3C)CC2)cc1 | 6% | 5% | i | -6% | -110* | -7% | -2%
Cc1ccc(Cl)cc1N1CCN(S(=O)(=O)c2ccc3[nH]c(=O)c(=O)[nH]c3c2)CC1 | -10% | -2% | -6% | -15% | -55* | -2% | -3%
Cc1ccc2cc(CCl)c(Cl)nc2c1 | -2% | -6% | -4% | -4% | -79* | -1% | 0%
COc1ccc(C)cc1NC(=O)c1cc2c(s1)-c1ccccc1SC2 | 11% | . | . | . | . | -6% | .
CSCCOC(=O)c1[nH]c2c(c1C)C(=O)CC(c1ccco1)C2 (configuration not stated) | ? | 13µM* | -21% | 56µM* | -66* | -29% | 5%
Fc1ccccc1N1CCN(c2ncnc3nc[nH]c23)CC1 | 0% | -3% | i | 4% | -3 | -6% | .
NS(=O)(=O)c1ccc(Nc2nc(-c3ccc4ccccc4c3)cs2)cc1 | -4% | -5% | -19% | -3% | . | -7% | .
COc1ccccc1Nc1nc(NCc2ccco2)c2ccccc2n1 | -19% | -3% | ? | -31% | -6 | -25% | .
CC(OC(=O)c1cccc(O)c1)C(=O)N(C)Cc1ccccc1 (configuration not stated) | -3% | 20% | . | -10% | -7 | . | .
Cc1ccc(CNc2ncnc3ccc(-c4c(C)noc4C)cc23)cc1 | . | -5% | i | . | . | 1% | .
